IDE exosite inh: exo-site inhibitors of human insulin-degrading enzyme | z-score at 20 µM | P14735 | actives 6.3% (n = 17,000) | purified IDE, FL-6b probe fluorescence polarization; stronger effect = lower value | AID 1259349;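 active = z-score of -3 or lower, meaning strong loss of probe binding signal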;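 note: His-tagged human IDE residues 42-1019 made in E. coli with 30 nM FL-6b probe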
Target sequence (P14735 42-1019 limits assumed): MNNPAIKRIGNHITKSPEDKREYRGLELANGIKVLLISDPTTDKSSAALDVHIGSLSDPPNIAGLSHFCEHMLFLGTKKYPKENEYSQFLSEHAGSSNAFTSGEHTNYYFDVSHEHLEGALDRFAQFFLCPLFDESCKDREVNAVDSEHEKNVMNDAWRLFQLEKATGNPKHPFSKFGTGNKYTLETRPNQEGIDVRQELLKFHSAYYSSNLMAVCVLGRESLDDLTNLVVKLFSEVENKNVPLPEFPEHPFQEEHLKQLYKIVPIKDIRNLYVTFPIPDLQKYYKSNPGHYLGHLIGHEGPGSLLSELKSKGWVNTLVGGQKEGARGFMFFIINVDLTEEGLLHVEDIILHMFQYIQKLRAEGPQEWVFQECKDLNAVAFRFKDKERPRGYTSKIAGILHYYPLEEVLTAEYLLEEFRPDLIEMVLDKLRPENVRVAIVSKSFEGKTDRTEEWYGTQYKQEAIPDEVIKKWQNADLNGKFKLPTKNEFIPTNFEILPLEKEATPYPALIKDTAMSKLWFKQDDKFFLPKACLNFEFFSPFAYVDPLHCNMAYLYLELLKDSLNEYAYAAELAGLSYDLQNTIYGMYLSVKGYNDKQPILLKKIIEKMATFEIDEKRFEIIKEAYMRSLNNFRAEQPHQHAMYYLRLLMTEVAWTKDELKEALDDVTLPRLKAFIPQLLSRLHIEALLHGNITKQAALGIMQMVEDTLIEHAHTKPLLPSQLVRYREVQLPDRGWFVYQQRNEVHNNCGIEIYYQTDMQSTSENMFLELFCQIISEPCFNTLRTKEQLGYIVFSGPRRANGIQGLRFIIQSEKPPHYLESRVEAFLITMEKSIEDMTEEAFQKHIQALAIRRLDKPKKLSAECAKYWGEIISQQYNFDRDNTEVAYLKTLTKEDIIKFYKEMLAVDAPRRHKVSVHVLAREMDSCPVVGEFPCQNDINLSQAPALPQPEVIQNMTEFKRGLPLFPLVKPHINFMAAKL
The depositor's hits bear a star; ! = repeats disagree. The full list was thinned out, with hits kept by preference.

SMILES	IDE exosite inh
C/C=C/c1ccc2c(c1)[C@@H]1[C@@H](CCN1S(=O)(=O)c1ccccc1OC)[C@H](CO)N2C	-0.095
CCN(C[C@H]1N[C@@H](CO)[C@H]1c1ccc(C2=CCCC2)cc1)C(=O)c1ccccc1	2.7
COCC(=O)N1CC(=O)N2[C@@H](CO)[C@@H](c3ccc(C#Cc4cccnc4)cc3)[C@@H]2C1	-0.85
CN(C)CC#Cc1ccc([C@@H]2[C@@H](CO)N3CCCCN(C(=O)CN(C)C)C[C@H]23)cc1	1.4
CC(C)CC#Cc1ccc([C@@H]2[C@H](CO)N3C(=O)CN(C(=O)NC4CCCCC4)C[C@@H]23)cc1	1.4
COc1cccc(NC(=O)N2C[C@@H](O)COC[C@@H]3O[C@H](CC(=O)N(C)C)CC[C@H]32)c1	-0.46
CN(C)CC(=O)N1[C@H](CO)[C@H](c2ccc(/C=C/c3ccccc3)cc2)[C@@H]1C#N	-1.5
O=C(N[C@H]1CC[C@H](CC(=O)N2CCOCC2)O[C@@H]1CO)c1cccc(F)c1	-0.96
C[C@@H]1CN([C@H](C)CO)C(=O)c2cc(N(C)C)ccc2O[C@H]1CN(C)Cc1ccc(Oc2ccccc2)cc1	-0.23
O=C(CC1CC1)N1CC(=O)N2[C@H](CO)[C@@H](c3ccc(/C=C/c4ccccc4)cc3)[C@H]2C1	-3.3*
O=C(NC1CCCCC1)N1CC(=O)N2[C@H](CO)[C@@H](c3ccc(-c4ccccc4)cc3)[C@H]2C1	-5.2*
COc1ccccc1C#Cc1ccc([C@H]2[C@H]3CN(S(C)(=O)=O)CCCCN3[C@H]2CO)cc1	-9.8*
CCCC#Cc1ccc([C@H]2[C@@H](CO)N3C(=O)CN(C(=O)Nc4cc(F)ccc4F)C[C@H]23)cc1	-0.13
OC[C@H]1[C@@H](c2ccc(C#Cc3ccccc3)cc2)[C@@H]2CN(CC3CCOCC3)CCCCN12	-5.4*
COc1cccc(-c2ccc([C@H]3[C@H](C#N)N(C(=O)c4ccccn4)[C@H]3CO)cc2)c1	-2.9
CCS(=O)(=O)N1CCCCN2[C@H](CO)[C@@H](c3ccc(C#Cc4ccccc4OC)cc3)[C@@H]2C1	-11*
Cc1cccc(-c2ccc([C@H]3[C@@H](CO)N4C(=O)CN(C(=O)c5ccc6c(c5)OCO6)C[C@@H]34)cc2)c1	-3.1*
CCS(=O)(=O)N1CCCCN2[C@H](C1)[C@H](c1ccc(-c3ccccc3C)cc1)[C@@H]2CO	-0.65
C[C@@H]1CN([C@H](C)CO)S(=O)(=O)c2ccc(-c3ccncc3)cc2O[C@H]1CN(C)S(C)(=O)=O	-0.94
Cc1ccccc1-c1ccc([C@H]2[C@H]3CN(CC4CCOCC4)CCCCN3[C@H]2CO)cc1	-6.9*
Cc1noc(C)c1S(=O)(=O)N(C)C[C@H]1OCc2ccccc2-c2c(n(C)c3ccccc23)C(=O)N([C@H](C)CO)C[C@H]1C	-0.36
CNC(=O)C[C@H]1CC[C@@H]2[C@@H](COc3ccc(NC(=O)c4ccccc4F)cc3C(=O)N2C)O1	0.74
CCS(=O)(=O)NCC[C@H]1CC[C@@H](NS(=O)(=O)c2ccccc2C)[C@@H](CO)O1	-0.13
COc1cccc(NC(=O)Nc2ccc3c(c2)C(=O)N(C)C[C@H](OC)[C@@H](C)CN(CC2CC2)[C@@H](C)CO3)c1	2.8
COc1cccc(-c2ccc([C@H]3[C@@H](C#N)N(C(=O)Cc4ccccc4)[C@@H]3CO)cc2)c1	-3.8*
SMILES	IDE exosite inh
CCNC(=O)C[C@@H]1CC[C@H]2[C@@H](COC[C@@H](O)CN2C(=O)c2ccccn2)O1	0.74
O=C(NC1CCCCC1)N1CC(=O)N2[C@H](C1)[C@@H](c1ccc(/C=C/c3ccccc3)cc1)[C@@H]2CO	-1.7
COCC#Cc1ccc([C@@H]2[C@H](CO)N3CCCCN(C(=O)Nc4cc(F)ccc4F)C[C@@H]23)cc1	3.8
O=C(NC1CCCCC1)N1CC(=O)N2[C@H](CO)[C@H](c3ccc(/C=C/c4ccccc4)cc3)[C@@H]2C1	-10*
C/C=C/c1ccc([C@H]2[C@@H](CO)N(C(=O)CC)[C@@H]2CNCC2CCCCC2)cc1	1.8
O=C(c1ccccc1F)N1CC(=O)N2[C@H](C1)[C@@H](c1ccc(-c3ccc(F)cc3)cc1)[C@@H]2CO	-0.69
O=C1CN(S(=O)(=O)c2cccc(F)c2)C[C@@H]2[C@@H](c3ccc(C4=CCCC4)cc3)[C@H](CO)N12	0.22
C/C=C/c1ccc([C@H]2[C@@H](CO)N(Cc3ccccc3)[C@H]2CNC(=O)C2CC2)cc1	3
COCCN(C[C@@H]1N[C@@H](CO)[C@H]1c1ccc(-c2cccc(F)c2)cc1)C(C)=O	-2.9
O=C(C[C@@H]1C[C@@H]2c3cc(NC(=O)C4CCOCC4)ccc3O[C@@H]2[C@@H](CO)O1)NCCN1CCCCC1	-1.6
O=C(C1CCCCC1)N1CC(=O)N2[C@H](CO)[C@@H](c3ccc(-c4cccnc4)cc3)[C@@H]2C1	-5.1*
COc1cccc(C(=O)Nc2ccc3c(c2)C(=O)N(C)[C@@H]2CC[C@@H](CC(=O)N[C@H](C)c4ccccc4)O[C@H]2CO3)c1	-1.6
N#Cc1ccc(-c2ccc([C@@H]3[C@@H](CO)N4C(=O)CNC[C@@H]34)cc2)cc1	0.64
O=C(c1ccccc1)N1CC(=O)N2[C@H](C1)[C@@H](c1ccc(/C=C/c3ccccc3)cc1)[C@@H]2CO	-2.6
COc1ccc(NC(=O)N2CC(=O)N3[C@H](C2)[C@H](c2ccc(Br)cc2)[C@@H]3CO)cc1	0.35
Cc1ccc(-c2ccc([C@H]3[C@@H](CO)N4CCCCN(C(=O)Nc5cccc(F)c5)C[C@H]34)cc2)cc1	4.2
COc1ccccc1-c1ccc([C@@H]2[C@H]3CN(S(=O)(=O)c4cn(C)cn4)CCCCN3[C@H]2CO)cc1	-8.4*
CO[C@H]1CN(C)C(=O)c2cc(NC(=O)Nc3cccc(Cl)c3)ccc2OC[C@@H](C)N(C(=O)Nc2c(C)noc2C)C[C@H]1C	1
CO[C@H]1CN(C)C(=O)c2cc(NC(=O)NC3CCCCC3)ccc2OC[C@@H](C)N(CC2CCOCC2)C[C@H]1C	-0.14
CCCNC(=O)N(C)C[C@@H]1Oc2cc(C#C[C@H](C)O)ccc2S(=O)(=O)N([C@H](C)CO)C[C@@H]1C	-0.044
COc1ccccc1-c1ccccc1[C@@H]1[C@@H](C#N)N(C(=O)C2CCOCC2)[C@H]1CO	-0.022
COc1cccc(C#Cc2ccc([C@H]3[C@H]4CN(C(=O)Cc5cccnc5)CC(=O)N4[C@H]3CO)cc2)c1	-4.1*
Cc1ccc(-c2ccccc2[C@@H]2[C@@H](CO)N(C(=O)NC3CCCC3)[C@H]2C#N)cc1	1.9
CCS(=O)(=O)N1CC(=O)N2[C@H](C1)[C@@H](c1ccc(C#Cc3cccc(F)c3)cc1)[C@@H]2CO	-1.6
CCN(C[C@@H]1[C@@H](c2ccccc2)[C@@H](CO)N1C(C)=O)C(=O)c1ccccn1	3.9
SMILES	IDE exosite inh
COc1cccc(C#Cc2ccc([C@@H]3[C@@H](C#N)N[C@@H]3CO)cc2)c1	0.36
N#Cc1ccc(-c2ccc(C3[C@@H]4CN(C(=O)C5CCOCC5)C[C@H]3N4)cc2)cc1 (stereo partly drawn)	1.9
COc1cccc(-c2ccc([C@H]3[C@@H](C#N)N(C(=O)Cc4ccncc4)[C@@H]3CO)cc2)c1	-3.8*
O=C(CN1CCOCC1)N1CC(=O)N2[C@@H](CO)[C@H](c3ccc(-c4ccccc4)cc3)[C@@H]2C1	1.5
O=C(c1ccncc1)N1CC(=O)N2[C@H](CO)[C@@H](c3ccc(/C=C/c4ccccc4)cc3)[C@H]2C1	-1.2
N#C[C@H]1[C@H](c2ccc(C#Cc3ccccc3F)cc2)[C@@H](CO)N1C(=O)C1CC1	3.4

Source: PubChem
